NLRP3 yeast inh: inhibitors of NALP3 inflammasome in yeast; inhibition, % at 10 µM; Yeast reconstituted NLRP3/ASC/caspase-1, beta-gal luminescence, 24 h; 330,000 tested, 0.39% active; AID 2825;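 active = inhibition of 50% or more; inactive = inhibition below 50%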;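 also: plate controls were induced DMSO wells for no effect and uninduced yeast grown without galactose for full effect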
tim23-1 inh: tim23-1 yeast growth inhibition. 330,000 tested, 1.3% active. inhibition, % at 20 µM. S. cerevisiae tim23-1 growth, BacTiter-Glo luminescence, 24 h;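 active = growth inhibition of the mutant yeast at or above 50%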;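 also: temperature-sensitive mutant grown at 25 °C; plate controls were DMSO-treated mutant yeast for no effect and medium wells lacking yeast for full effect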
NALP1 inh: NALP1 inhibition | S. cerevisiae NALP1/ASC/caspase-1 growth, X-gal OD620, 72 h | inhibition, % at 10 µM | 280,000 tested, 0.61% active | AID 2071; in the data active = inhibition mostly above about 24%, no sharp cut-off; inactive = mostly below about 32%
V-ATPase pH: alters yeast V-ATPase proton transport | S. cerevisiae, pHLuorin cytosolic pH fluorescence | response, % at 10 µM | 350,000 tested, 0.37% active | AID 504577; in the data active = response mostly above about 7.3%, no sharp cut-off; inactive = mostly below about 5.4%; also: actives read high
tim10-1 inh: inhibits growth of tim10-1 mutant yeast. S. cerevisiae tim10-1 ts strain growth, BacTiter-Glo, 24 h. AID 463190. inhibition, % at 20 µM. 330,000 tested, 2.2% active;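 active = inhibition of at least 40%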;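 also: mutant grown at 25 °C; 0% = DMSO wells with yeast and 100% = wells holding no yeast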
TIM10 inh: TIM10 yeast growth inhibition; S. cerevisiae TIM10 strain growth, BacTiter-Glo luminescence, 24 h; inhibition, % at 10 µM; 330,000 tested, 1.4% active;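 active = inhibition of 40% or more at the single tested concentration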;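 also: wild-type TIM10 isogenic control strain grown at permissive 25 °C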
tim23-1 confirm: tim23-1 yeast growth inhibition, confirmed | shares compounds with tim23-1 inh | AID 463218 | inhibition, % at 20 µM | 4,400 tested, 83% active | S. cerevisiae tim23-1 growth, BacTiter-Glo luminescence, 24 h;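 active = inhibition above about 39% in either of two replicate wells at 20 µM, limit read from the data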;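 also: temperature-sensitive tim23-1 mutant grown at 25 °C; 0% = DMSO wells with yeast and 100% = medium wells without yeast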
Active calls of the source: *; . = not tested or not shown. In the library only some 4.2% were active in any assay of this set; here they are far more common.

SMILES | NLRP3 yeast inh | tim23-1 inh | NALP1 inh | V-ATPase pH | tim10-1 inh | TIM10 inh | tim23-1 confirm
O=C(Cn1ncc(Cl)c(Cl)c1=O)c1ccc2c(c1)OCCO2 | 46 | 58* | . | 1 | -34 | -27 | 31
CC1CCN(c2nnc(N3CCC(C)CC3)c3ccccc23)CC1 | 11 | 70* | -8 | 2 | 13 | 15 | 57*
COc1ccccc1CN1CC(C(=O)NCc2cc(F)cc(C(F)(F)F)c2)CCC1=O (stereo not drawn) | 16 | 8 | 14 | 0 | 0 | 11 | .
CCOC(=O)C1=C(C)N=c2s/c(=C\c3ccncc3)c(=O)n2C1c1ccc2c(c1)OCO2 (stereo not drawn) | 11 | 53* | 17 | 2 | 40 | 23 | 49*
Cc1nc2sc(C(c3ccc(Cl)cc3)N3CCOCC3)c(O)n2n1 (stereo not drawn) | 4 | 53* | 13 | 3 | -1 | 1 | 8
COc1ccc(OCCC(=O)OCC(=O)NC2CCCCC2)cc1 | 5 | 27 | . | -1 | 21 | 2 | .
COc1ccc(-c2cccc(NC(=O)c3cccs3)c2)nn1 | 8 | 62* | . | -2 | 10 | -10 | 56*
COc1cccc(C(=O)Oc2cc3c4c(c2)C(C)=CC(C)(C)N4C(=O)C3=O)c1 | 4 | 63* | -6 | 7 | 28 | 29 | 70*
Cc1cc(=O)[nH]c(N/N=C/c2c(C)nn(-c3ccccc3)c2C)n1 | 5 | 4 | -2 | -2 | 4 | -6 | .
COC(=O)C1CCN(C(=O)C2CCN(C(=O)[C@@H](NS(=O)(=O)c3ccc(C)cc3)C(C)C)CC2)CC1 | 3 | 23 | 17 | 2 | 10 | 14 | .
CCOc1ccc(OCCSc2nc3ccccc3[nH]2)cc1 | 28 | 60* | -42 | 1 | 16 | 26 | 32
CCOC(=O)N1CCN(S(=O)(=O)c2c(C)nc3sccn3c2=O)CC1 | 17 | 7 | 10 | -1 | 14 | 5 | .
CN(C)S(=O)(=O)c1ccc(/C(O)=C2/C(=O)C(=O)N(CCCN3CCOCC3)C2c2ccncc2)cc1 (stereo not drawn) | 6 | 2 | . | 5 | 3 | 10 | .
O=C(NC(=S)Nc1cccc([N+](=O)[O-])c1)c1ccco1 | 17 | 13 | 3 | 0 | 14 | 10 | .
OC[C@@H]1[C@@H](c2ccc(F)cc2)C(c2cccc(Cl)c2)=NN1c1ccccc1 | . | 53* | . | 0 | 21 | 16 | 39
Cc1ccc(NC(=O)C(=O)c2ccc(C)cc2)cc1 | 28 | 12 | 9 | 2 | -13 | 16 | .
COc1ccc2ncccc2c1Cc1c(OC)ccc2ncccc12 | . | . | . | -1 | . | . | .
COCCN(C(=O)c1ccc(N2C(=O)c3ccccc3C2=O)cc1)c1c(N)n(CC(C)C)c(=O)[nH]c1=O | -1 | 60* | . | 2 | 21 | 16 | 51*
COc1ccc(N2C(=O)CSC23C(=O)N2c4c(cccc43)C(C)=CC2(C)C)cc1 (stereo not drawn) | 9 | 34 | 11 | -3 | 29 | 38 | .
COc1ccc(C(=S)N2CCN(c3ccccc3C)CC2)cc1 | 6 | 51* | -4 | -5 | 28 | 32 | 40*
S=C(NCCc1ccccc1)NC1CCC(NC(=S)NCCc2ccccc2)CC1 (stereo not drawn) | 2 | -8 | -9 | -2 | 6 | -6 | .
O=[N+]([O-])c1nn(-c2ccc3c(c2)OCCO3)n(O)c1=Nc1ccccc1 | 31 | 53* | -37 | 0 | 36 | 5 | 23
COc1ccc(N2CCC(CNC(=S)Nc3ccc(C)cc3C)C2)cc1 (stereo not drawn) | 15 | 53* | . | -1 | 8 | 30 | 68*
C/C(=C\c1ccccc1F)C(=O)c1c(C)cc(C)[nH]c1=O | 3 | -5 | 5 | 3 | 27 | -18 | .
Cc1c(C(=O)OCC(=O)N2CCC(C)CC2)oc2ccccc12 | 44 | 54* | . | 4 | 21 | 35 | 58*
SMILES | NLRP3 yeast inh | tim23-1 inh | NALP1 inh | V-ATPase pH | tim10-1 inh | TIM10 inh | tim23-1 confirm
Cc1nc2ccc(NC(=O)CCC3CCCC3)cc2s1 | -2 | 26 | 11 | 0 | 6 | -5 | .
CN(C(=O)CSc1cc(C(=O)c2nccn2C)c2ccccc2n1)c1ccccc1 | 4 | 50* | . | 4 | 17 | 29 | 41*
O=S(=O)(c1ccc(SCc2c(F)cccc2Cl)nc1)N1CCCC1 | . | . | . | 2 | . | . | .
CCCNC(=O)C(Cc1ccc(F)cc1)NC(=O)c1ccccc1 (stereo not drawn) | 9 | 5 | . | 6 | 3 | -2 | .
CCOC(=O)c1c(NC(C)=O)sc(/C(C)=N/Nc2ccc(C(=O)O)cc2)c1C | -4 | 25 | -1 | 0 | -6 | -12 | .
CCCCN(C(=O)c1ccc2c(c1)OCO2)c1c(N)n(CCCC)c(=O)[nH]c1=O | 20 | 52* | . | -3 | 19 | 10 | 53*
Cc1cnc(NC(=O)c2sc(Nc3ccccc3)nc2N)o1 | -3 | 53* | . | 2 | -2 | 36 | 55*
CC1=NN(c2ccccc2)C(=O)/C1=C/c1cccs1 | -12 | 57* | 29 | 10 | 7 | 21 | 52*
Cc1ccc(CS(=O)(=O)CC(C)(O)c2ccc(Cl)cc2)cc1 (stereo not drawn) | 7 | -5 | 6 | -5 | 8 | -12 | .
NC(=S)N/N=C/c1coc2ccc(Br)cc2c1=O | 3 | 78* | . | 2 | 18 | 34 | 75*
CSc1nnc(C(C)(C)C)c(=O)n1/N=C/c1ccccc1 | 34 | 53* | -3 | 5 | 25 | 33 | 51*
CC(NCC(O)COc1ccc(Br)cc1)c1ccccc1 (stereo not drawn) | 30 | 6 | 16 | 3 | 11 | 7 | .
CC(C)CC(=O)NC(c1cccs1)c1ccc2cccnc2c1O (stereo not drawn) | 17 | 52* | -16 | 3 | 33 | -43 | 65*
Oc1ccc2ccccc2c1C=NCc1ccccc1 | 16 | 65* | 14 | -1 | 4 | 8 | 60*
O=C(NCc1ccc2[nH]c3c(c2c1)CCCC3)c1ccc(S(=O)(=O)N2CCCCC2)cc1 | 12 | 6 | 37 | 2 | 7 | 1 | .
COc1cc(C(=O)Nc2cc(C)ccn2)ccc1OCC(=O)N1CCOCC1 | 4 | -9 | 4 | 0 | -24 | 0 | .
Cc1[nH]n(-c2nc(-c3ccccc3)cc(=O)[nH]2)c(=O)c1CCO | 21 | 87* | -22 | -4 | 2 | 6 | 12
Cc1c(NS(=O)(=O)c2cccs2)cccc1-c1nc2cccnc2s1 | 6 | 59* | -2 | -1 | 33 | 28 | 56*
O=C(NC(=S)NCCc1ccccc1)c1cccc(Cl)c1 | 28 | 52* | 1 | 0 | 33 | 32 | 46*
COC(=O)C1=NN(c2ccc(C)cc2)C2(S1)SC(C(C)=O)=C(C)N2c1ccccc1 (stereo not drawn) | -1 | 51* | 11 | -4 | 35 | 25 | 40*
CCOC(=O)c1sc(NC(=O)C2CC(=O)N(c3ccc(C)cc3)C2)nc1C (stereo not drawn) | 10 | 20 | 4 | -4 | 11 | 16 | .
CC1CCc2nc(NC(=O)c3ccc(N4C(=O)CCC4=O)cc3)sc2C1 (stereo not drawn) | 1 | 3 | 4 | 1 | -20 | -10 | .

Screening data: PubChem BioAssay, several laboratories
